About 83,000 compounds went through this panel and 20% of them were active in at least one assay; those are over-represented in the sample as a whole.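 The test compound was applied at a single concentration to cells in 96-well plates for 48 hours, and percent growth was recorded.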 The source made the active and inactive calls. The calls were made as follows: active = growth percent below 10; inactive = the rest.
Experiments:
Test in all cases: NCI-60 one-dose screen, 48 h (100 = growth as untreated, 0 = no growth, -100 = all killed)
Settings in all cases: 10 µM
SK-MEL-2 melanoma = tested on: SK-MEL-2 melanoma
SN12C renal = tested on: SN12C renal
UO-31 renal = tested on: UO-31 renal
TK-10 renal = tested on: TK-10 renal
ACHN renal = tested on: ACHN renal
CAKI-1 renal = tested on: CAKI-1 renal
A498 renal = tested on: A498 renal
CCRF-CEM leukemia = tested on: CCRF-CEM leukemia
MOLT-4 leukemia = tested on: MOLT-4 leukemia

Measured: growth

Nc1ncncc1-c1ccc(F)cc1
inactive: SK-MEL-2 melanoma 132% | SN12C renal 107% | UO-31 renal 103% | TK-10 renal 116% | ACHN renal 108% | CAKI-1 renal 98.5% | A498 renal 95.2% | CCRF-CEM leukemia 109% | MOLT-4 leukemia 98.4%

Cc1cc(/C=C2\SC(=Nc3ccccc3)N(C3CCCC3)C2=O)c(C)n1-c1ccc(Cl)cc1
active: SK-MEL-2 melanoma -77.3% | SN12C renal -51.4% | UO-31 renal -91.9% | TK-10 renal -90.9% | ACHN renal -76.3% | CAKI-1 renal -59.9% | A498 renal -88.3% | CCRF-CEM leukemia -9.97% | MOLT-4 leukemia -18%

Cc1cccc2c1O/C(=C\c1ncc([N+](=O)[O-])n1C)C2=O
active: SK-MEL-2 melanoma -45.3% | SN12C renal -48.5% | UO-31 renal -38.9% | TK-10 renal -34.3% | ACHN renal 4.76% | CAKI-1 renal -29.7% | A498 renal -72.7% | CCRF-CEM leukemia 5.23% | MOLT-4 leukemia -0.52%

Cc1ccccc1[P+](Cc1ccccc1)(c1ccccc1)c1ccccc1
inactive: SN12C renal 29.9% | UO-31 renal 67.8% | TK-10 renal 21.4% | ACHN renal 75.6% | CAKI-1 renal 86.8% | A498 renal 37% | CCRF-CEM leukemia 19.3% | MOLT-4 leukemia 19.3%
active: SK-MEL-2 melanoma -23.1%

COc1ccc(-c2cc(/C=C3\C(=O)Nc4cc(Cl)ccc43)[nH]n2)cc1OC
inactive: SK-MEL-2 melanoma 58.7% | SN12C renal 70.5% | UO-31 renal 74.6% | TK-10 renal 92.7% | ACHN renal 84.3% | CAKI-1 renal 63.9% | A498 renal 65.3% | CCRF-CEM leukemia 54.2% | MOLT-4 leukemia 75%

Cc1ccc([P+](Cc2ccc([N+](=O)[O-])cc2)(c2ccc(C)cc2)c2ccc(C)cc2)cc1
inactive: SN12C renal 67.6% | UO-31 renal 70.5% | TK-10 renal 49.1% | ACHN renal 97.5% | CAKI-1 renal 94.7% | A498 renal 65.6% | CCRF-CEM leukemia 24.5% | MOLT-4 leukemia 52.4%
active: SK-MEL-2 melanoma -21.6%

COc1cccc2c1O/C(=C\c1ncc([N+](=O)[O-])n1C)C2=O
active: SK-MEL-2 melanoma -51.5% | SN12C renal -54.2% | UO-31 renal -34.7% | TK-10 renal -33.7% | ACHN renal 7.42% | CAKI-1 renal -26.5% | A498 renal -33.4% | CCRF-CEM leukemia 8.19% | MOLT-4 leukemia -1.08%

From PubChem BioAssay (NCI)
